The text below walks through data of PubChem BioAssay (Tox21).

Experiment [1] can be described thus: Nuclear factor erythroid 2-related factor 2/antioxidant responsive element (Nrf2/ARE) small molecule agonists: qHTS cell viability counter screen in human keratinocytes (AID 1919968; active = well fitted curve in the direction sought with a large enough effect in the repeat runs; an effect the other way counts as inactive or inconclusive; also: nearly all actives have a fitted effect of over 55% in size; also: potency is read from the fitted curve at half-maximal effect). The procedure, abridged:
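Stably transfected HaCaT (KeratinoSens), 1,500/well. Test agents in DMSO were applied for 23 h, 37 C/5% CO2. CellTiter-Fluor was incubated 1 h before the fluorescence read.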
(Quantitative high-throughput screening tests each substance at several concentrations.)

Experiment [2] is described as follows: Nuclear factor erythroid 2-related factor 2/antioxidant responsive element (Nrf2/ARE) small molecule agonists: luciferase reporter gene qHTS assay in human keratinocytes (AID 1919969). Also: nearly all actives have a fitted effect of over 35% in size. Also: potency is read from the fitted curve at half-maximal effect. For orientation: In a reporter assay the amount or activity of a reporter protein is the signal.
Experiment [3] has as its target Gonadotropin-releasing hormone receptor (Homo sapiens) (UniProt P30968). The experiment in a line: Human gonadotropin-releasing hormone receptor (GnRHR) small molecule agonists, calcium flux assay in GnRHR-HEK293 cells (AID 1920063). Also: nearly all actives have a fitted effect of over 35% in size. The procedure, abridged: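 Stable human GnRHR HEK293 line. 18 h plating, then calcium dye for 1 h at 37 C. Agonist-mode compound addition from DMSO stocks; fluorescence monitored 3 min.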

Experiment [4] deals with KiSS-1 receptor (Homo sapiens) (UniProt Q969F8). The experiment in a line: Human kisspeptin (KISS1R) small molecule agonists, calcium flux assay in KISS1R-HEK293 cells (AID 1920064; active = well fitted curve in the direction sought with a large enough effect in the repeat runs; an effect the other way counts as inactive or inconclusive). The procedure, abridged: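 After overnight (18 h) culture at 37 C/5% CO2, human KISS1R-HEK293 cells received calcium dye for 1 h, then test compound; emission at 540 nm (excitation 480 nm) was tracked for 3 min.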
Chain of KiSS-1 receptor (Homo sapiens) (Q969F8 whole entry, looked up): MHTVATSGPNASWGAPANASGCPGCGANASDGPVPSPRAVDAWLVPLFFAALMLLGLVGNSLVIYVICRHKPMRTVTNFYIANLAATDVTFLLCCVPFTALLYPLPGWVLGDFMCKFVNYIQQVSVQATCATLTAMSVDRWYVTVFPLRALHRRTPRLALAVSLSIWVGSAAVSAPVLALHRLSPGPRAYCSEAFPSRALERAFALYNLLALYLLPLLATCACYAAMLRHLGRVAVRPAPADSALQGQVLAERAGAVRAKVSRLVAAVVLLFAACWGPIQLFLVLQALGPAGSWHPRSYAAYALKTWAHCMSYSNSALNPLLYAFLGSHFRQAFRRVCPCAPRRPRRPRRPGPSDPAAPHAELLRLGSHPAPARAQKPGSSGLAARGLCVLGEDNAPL
(Calcium assays in cells follow changes in intracellular calcium, usually with a dye or a luminescent sensor.)

The nature of experiment [5]: G protein-coupled receptor (GPCR) small molecule agonists, calcium flux assay: HEK293 wild type cell line counter screen (AID 1920065). The procedure, abridged: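 Following 18 h incubation at 37 C/5% CO2, plates got calcium dye for 1 h; compounds, ATP or DMSO were then pinned in and fluorescence followed kinetically (480/540 nm).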
A short description of experiment [6]: p53 small molecule agonists, cell-based qHTS assay with human liver microsomes (AID 1963577).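 Also: p53 response element beta-lactamase reporter cells with liver microsomes plus NADPH.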 The procedure, abridged:
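Reporter activation was measured by LiveBLAzer fluorescence intensity in p53RE-bla cells, which had been exposed to compounds for 16 h at 37 C alongside 0.5 mg/mL human liver microsomes and 0.5 mg/mL NADPH (final concentrations).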

A short description of experiment [7]: p53 small molecule agonists, cell-based qHTS assay with rat liver microsomes (AID 1963578). The procedure, abridged: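 Compound in DMSO added to p53RE-bla cells 5 h post-plating; rat microsomes/NADPH 0.5 mg/mL final; 16 h, 37 C; LiveBLAzer 2 h RT.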
Experiment [8] can be described thus: p53 small molecule agonists, cell-based qHTS assay with rat liver microsomes: qHTS cell viability counter screen (AID 1963580). Also: nearly all actives have a fitted effect of over 45% in size. The procedure, abridged: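 Luminescent ATP readout (CellTiter-Glo, 30 min at room temperature) reports viability of p53RE-bla HCT-116 cells after 16 h at 37 C with test compounds under metabolic activation by rat liver microsomes and NADPH at 0.5 mg/mL final each.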

Experiment [9] in a line: cAMP Responsive Elements (CRE) small molecule antagonists, cell-based qHTS assay (AID 1963591; active = well fitted inhibition curve with a large enough effect in the signal ratio in the repeat runs, not every such curve was filed as active; the % refers to the signal ratio; also: potency is read from the fitted curve at half-maximal effect). The procedure, abridged: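 Reporter line CRE-bla HEK 293T in dialyzed-FBS DMEM; cells preincubated 18 h, treated 3 h with compound plus NKH477 (0.25 uM final); LiveBLAzer FRET, 2 h RT.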
The target in experiment [10] is Beta-2 adrenergic receptor (Homo sapiens) (UniProt P07550). The experiment is described as follows: Adrenergic beta2 receptor (ADRB2) small molecule antagonists, cell-based qHTS assay (AID 1963592). Also: series mostly up to about 92 µM; nearly all actives have a fitted effect of over 50% in size. The procedure, abridged:
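Assay format: CHO-ADRB2 cells, 18-20hr seeding at 37C/5% CO2, then compound plus 1nM isoproterenol agonist mix for 0.5hr RT. Homogeneous time-resolved fluorescence cAMP detection after 1hr, expressed as 665/615 nm ratio.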

For experiment [11], the target named is D(2) dopamine receptor (Homo sapiens) (UniProt P14416). The experiment is described as follows: Dopamine D2 receptor (DRD2) small molecule agonists, cell-based qHTS assay (AID 1963594). Also: nearly all actives have a fitted effect of over 35% in size. Also: potency is read from the fitted curve at half-maximal effect. The procedure, abridged:
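HEK293 cells stably expressing DRD2 were cultured 24 h at 37 C, then given Ro20-1724 (0.1 mM final) and compounds for 10 min at room temperature. NKH477 (200nM) was then added for 30 min. cAMP was read by HTRF.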

For experiment [12] the target is unchanged. The experiment is described as follows: Dopamine D2 receptor (DRD2) small molecule antagonists, cell-based qHTS assay (AID 1963595; active = well fitted inhibition curve with a large enough effect in the signal ratio in the repeat runs, with a control signal flat; the % refers to the signal ratio; also: potency is read from the fitted curve at half-maximal effect). The procedure, abridged:
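Antagonism was scored as restored cAMP in HEK293-DRD2 cells. These cells were stimulated with 200 nM NKH477 and 12 nM quinpirole for 30 min at room temperature, in the presence of 0.1 mM Ro20-1724.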

The target of experiment [13] is 5-hydroxytryptamine receptor 2A (Homo sapiens) (UniProt P28223). The experiment in a line: 5-hydroxytryptamine receptor 2A (HTR2A) small molecule antagonists, cell-based qHTS assay (AID 1963586). Also: nearly all actives have a fitted effect of over 45% in size. The procedure, abridged:
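CHO cells stably expressing human HTR2A were plated for 18 h at 37 C, then loaded with calcium dye for 1 h. Compounds were preincubated 5 min at room temperature before DOI (4 nM solution) was added. Kinetic fluorescence was read for 3 min.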

In experiment [14] the target is Muscarinic acetylcholine receptor M1 (Homo sapiens) (UniProt P11229). The experiment is described as follows: Cholinergic receptor muscarinic 1 (CHRM1) small molecule antagonists, cell-based qHTS assay (AID 1963588). Also: nearly all actives have a fitted effect of over 40% in size. The procedure, abridged: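 Compounds were tested at 15 concentrations in three independent runs. Dye-loaded CHRM1-CHO cells were exposed 5 min at room temperature before stimulation by acetylcholine added at 50nM. Intracellular calcium was read kinetically on FDSS for 3 min.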
Chain of Muscarinic acetylcholine receptor M1 (Homo sapiens) (P11229 whole entry, looked up): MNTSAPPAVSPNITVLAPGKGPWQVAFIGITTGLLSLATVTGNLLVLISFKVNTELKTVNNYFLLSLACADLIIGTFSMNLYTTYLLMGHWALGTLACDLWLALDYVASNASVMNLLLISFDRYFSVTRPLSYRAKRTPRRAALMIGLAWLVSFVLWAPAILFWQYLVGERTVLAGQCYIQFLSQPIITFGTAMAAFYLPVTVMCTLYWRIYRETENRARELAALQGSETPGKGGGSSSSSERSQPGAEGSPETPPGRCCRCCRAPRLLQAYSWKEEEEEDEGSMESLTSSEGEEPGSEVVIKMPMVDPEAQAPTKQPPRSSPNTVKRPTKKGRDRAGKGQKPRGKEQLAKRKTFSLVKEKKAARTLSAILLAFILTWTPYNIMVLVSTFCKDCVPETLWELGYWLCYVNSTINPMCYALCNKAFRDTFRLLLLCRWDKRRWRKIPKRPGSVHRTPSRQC

Experiment [15] shares this target. The experiment is described as follows: Cholinergic receptor muscarinic 1 (CHRM1) small molecule agonists, cell-based qHTS assay (AID 1963589). Also: nearly all actives have a fitted effect of over 35% in size. The procedure, abridged: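 Kinetic fluorescence (1 s intervals) of calcium-sensitive dye in human M1 CHO cells after compound addition; cells pre-incubated 18 h at 37 C/5% CO2 and dye-loaded 1 h.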
A short description of experiment [16]: cAMP Responsive Elements (CRE) small molecule agonists, cell-based qHTS assay (AID 1963590). The procedure, abridged:
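Test agents in DMSO were incubated 3 h at 37 C/5% CO2 with CRE-bla HEK 293T cells seeded 18 h earlier; LiveBLAzer B/G FRET substrate was added and read after 2 h at room temperature.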

A short description of experiment [17]: p53 small molecule agonists, cell-based qHTS assay (AID 1963582; active = well fitted activation curve with a large enough effect in the signal ratio in the repeat runs, not every such curve was filed as active; the % refers to the signal ratio). The procedure, abridged:
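Measured: fluorescence from cleaved LiveBLAzer substrate. System: p53RE-bla cells, 16 h compound treatment at 37 C, 2 h substrate step at room temperature.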

Experiment [18] concerns the target 5-hydroxytryptamine receptor 2A (Homo sapiens) (UniProt P28223). The experiment is described as follows: 5-hydroxytryptamine receptor 2A (HTR2A) small molecule agonists, cell-based qHTS assay (AID 1963587). Also: nearly all actives have a fitted effect of over 30% in size. Also: potency is read from the fitted curve at half-maximal effect. The procedure, abridged:
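HTR2A-CHO cells, plated 18 h at 37 C/5% CO2, dye-loaded 1 h at 37 C; compounds in DMSO added by pin tool (agonist mode). Intracellular calcium flux read as kinetic fluorescence on FDSS over 2 min at 1 s intervals.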

The target of experiment [19] is Beta-2 adrenergic receptor (Homo sapiens) (UniProt P07550). The experiment in a line: Adrenergic beta2 receptor (ADRB2) small molecule agonists, cell-based qHTS assay (AID 1963593).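 Also: CHO cells stably overexpressing human ADRB2.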 The procedure, abridged:
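CHO cells stably over-expressing ADRB2 were plated overnight at 37C, then dosed with compounds plus a stimulation mix containing 100uM IBMX and 25uM Ro-20-1724 for 0.5hr at room temperature. cAMP was measured by HTRF competition, 1hr.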

The nature of experiment [20]: p53 small molecule agonists, cell-based qHTS assay: qHTS cell viability counter screen (AID 1963581). Also: nearly all actives have a fitted effect of over 45% in size. The procedure, abridged: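 qHTS counter screen: 16 h compound exposure at 37 C of p53RE-bla HCT-116 cells (4,000 per well, seeded 5 h prior), cell viability by ATP luminescence.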

A number with no mark means an inactive call. Results filed as inconclusive are left out. The source made the active and inactive calls. Unless noted, calls follow the shape of the full dose curve.

Chain of Beta-2 adrenergic receptor (Homo sapiens) (P07550 whole entry, looked up): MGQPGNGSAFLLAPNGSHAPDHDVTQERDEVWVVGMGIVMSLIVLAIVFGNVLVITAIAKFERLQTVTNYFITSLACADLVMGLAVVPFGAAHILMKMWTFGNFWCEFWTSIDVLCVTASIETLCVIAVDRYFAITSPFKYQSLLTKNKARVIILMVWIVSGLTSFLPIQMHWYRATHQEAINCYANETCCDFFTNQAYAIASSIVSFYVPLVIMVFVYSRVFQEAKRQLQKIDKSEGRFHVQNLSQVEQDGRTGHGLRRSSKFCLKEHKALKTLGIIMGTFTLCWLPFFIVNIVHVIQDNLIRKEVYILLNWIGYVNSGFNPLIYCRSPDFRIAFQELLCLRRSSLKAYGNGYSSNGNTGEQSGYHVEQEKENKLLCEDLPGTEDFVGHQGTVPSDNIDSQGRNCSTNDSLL
Chain of Gonadotropin-releasing hormone receptor (Homo sapiens) (P30968 whole entry, looked up): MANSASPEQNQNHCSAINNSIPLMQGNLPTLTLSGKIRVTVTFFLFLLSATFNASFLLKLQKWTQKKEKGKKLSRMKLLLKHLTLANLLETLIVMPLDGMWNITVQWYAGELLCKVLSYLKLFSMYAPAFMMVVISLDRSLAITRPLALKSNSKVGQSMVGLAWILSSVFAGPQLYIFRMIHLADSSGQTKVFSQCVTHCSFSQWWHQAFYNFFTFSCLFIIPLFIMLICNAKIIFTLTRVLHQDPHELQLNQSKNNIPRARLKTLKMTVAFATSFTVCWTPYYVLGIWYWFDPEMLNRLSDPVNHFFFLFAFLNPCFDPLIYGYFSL
Chain of 5-hydroxytryptamine receptor 2A (Homo sapiens) (P28223 whole entry, looked up): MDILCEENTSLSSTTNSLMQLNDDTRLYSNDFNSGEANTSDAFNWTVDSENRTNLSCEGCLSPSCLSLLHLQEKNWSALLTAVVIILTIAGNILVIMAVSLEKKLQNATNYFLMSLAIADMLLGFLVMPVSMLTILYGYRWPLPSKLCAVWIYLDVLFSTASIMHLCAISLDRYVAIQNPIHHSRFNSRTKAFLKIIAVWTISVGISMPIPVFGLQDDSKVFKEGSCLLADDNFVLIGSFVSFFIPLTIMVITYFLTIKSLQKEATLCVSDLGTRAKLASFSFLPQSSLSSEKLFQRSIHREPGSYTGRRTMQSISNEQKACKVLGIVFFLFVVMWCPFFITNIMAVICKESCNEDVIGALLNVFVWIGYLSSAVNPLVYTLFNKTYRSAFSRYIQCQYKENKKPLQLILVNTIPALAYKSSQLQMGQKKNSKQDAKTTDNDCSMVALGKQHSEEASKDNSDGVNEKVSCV
Chain of D(2) dopamine receptor (Homo sapiens) (P14416 whole entry, looked up): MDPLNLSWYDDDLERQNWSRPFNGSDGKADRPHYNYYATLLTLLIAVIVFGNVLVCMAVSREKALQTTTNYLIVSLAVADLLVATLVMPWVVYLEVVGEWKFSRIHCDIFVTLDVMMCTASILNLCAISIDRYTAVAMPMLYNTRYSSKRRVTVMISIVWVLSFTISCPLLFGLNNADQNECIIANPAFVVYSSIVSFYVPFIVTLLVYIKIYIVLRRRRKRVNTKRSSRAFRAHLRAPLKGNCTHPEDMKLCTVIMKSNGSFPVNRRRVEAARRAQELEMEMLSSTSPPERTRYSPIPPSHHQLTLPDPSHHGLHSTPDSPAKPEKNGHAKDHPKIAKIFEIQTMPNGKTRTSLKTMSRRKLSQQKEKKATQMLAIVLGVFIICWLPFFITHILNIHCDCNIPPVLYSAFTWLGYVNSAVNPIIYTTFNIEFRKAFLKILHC

Regarding `CC(CCc1ccc(O)cc1)NCCc1ccc(O)c(O)c1` (stereo not drawn), the Potency entry in experiment [1], in experiment [2], in [3], in experiment [6], in [7] and in experiment [8] was “inactive” each time. Besides, the Potency entry in [9] and in experiment [10] was “inactive” throughout. For the same compound, the result in experiment [4] and in experiment [5] was inactive. Also, the Potency in [11] was 0.0779 µM (active); in experiment [12], 10.6 µM (active).

In the case of `CCCCCCCCCOC(=O)c1ccc(O)cc1`, the values for the Potency in experiment [1] and in experiment [9] were 26.9 µM (active) and 21.4 µM (active), respectively. Further, the Potency result in experiment [2], in [3], in experiment [6], in experiment [7], in [8] and in [13] was “inactive” in each case. Besides, the Potency result in experiment [14], in [15], in experiment [16], in [10] and in experiment [11] was “inactive” each time. For the same compound, the result in experiment [4] and in [5] was inactive.

With `C#CC(O)CCCCC` (stereo not drawn), the Potency result in experiment [1], in experiment [2], in experiment [3], in [6], in experiment [7] and in experiment [8] was “inactive” each time. Moreover, the Potency entry in experiment [17], in [13], in experiment [18], in [14], in experiment [15] and in [16] was “inactive” throughout. Moreover, the Potency result in [9], in experiment [19], in experiment [11] and in experiment [12] was “inactive” each time. The outcome in experiment [4] and in [5] was inactive.

In the case of `CCCCC(CC)COC(=O)COc1ccc(Cl)cc1C` (stereo not drawn), the Potency entry in experiment [1], in [2], in [3], in experiment [6], in experiment [7] and in experiment [8] was “inactive” in each case. Also, the Potency result in [17], in experiment [13], in experiment [18], in experiment [14], in experiment [15] and in experiment [9] was “inactive” in each case. Besides, the Potency entry in experiment [10], in experiment [11] and in experiment [12] was “inactive” in each case. The result in [4] and in experiment [5] was inactive.

Turning to `Cc1ccc(-n2[nH]c(C)c(N=Nc3cccc(-c4cccc(C(=O)O)c4)c3O)c2=O)cc1C`, in [1], the Potency was 26.6 µM (active). The Potency result in [2], in experiment [3], in experiment [6], in experiment [7], in [20] and in [18] was “inactive” throughout. Further, the Potency result in experiment [14], in experiment [15], in experiment [9], in [10], in experiment [11] and in experiment [12] was “inactive” throughout. Moreover, the outcome in experiment [4] and in experiment [5] was inactive.

`COc1cc(O)cc(O)c1`: the Potency entry in experiment [1], in experiment [2], in experiment [3], in experiment [6], in [7] and in experiment [20] was “inactive” throughout. Besides, the Potency result in experiment [17], in experiment [18], in experiment [14], in experiment [15], in experiment [16] and in experiment [9] was “inactive” throughout. Besides, the Potency result in [10], in [19], in experiment [11] and in experiment [12] was “inactive” in each case. For the same compound, the result in [4] and in experiment [5] was inactive.

With `CCCC(=O)c1cc(O)c(O)cc1O`, the Potency in experiment [1] is 9.69 µM (active); in experiment [2] it was 4.86 µM (active); in experiment [18], 0.436 µM (active). For the same compound, the Potency result in experiment [3], in experiment [6], in [7], in experiment [8], in experiment [13] and in [14] was “inactive” throughout. Besides, the outcome in [4] and in [5] was inactive.

Consider `O=C(NC(Cc1cc(=O)[nH]c2ccccc12)C(=O)O)c1ccc(Cl)cc1` (stereo not drawn), for which the Potency entry in experiment [1], in experiment [2], in experiment [3], in [6], in experiment [7] and in experiment [8] was “inactive” in each case. The Potency result in experiment [20], in [18], in [14], in experiment [15], in experiment [16] and in experiment [9] was “inactive” throughout. Moreover, the Potency entry in [10], in experiment [11] and in [12] was “inactive” in each case. In addition, the result in [4] and in [5] was inactive.
